# Compound activity deposited in PubChem BioAssay by National Center for Advancing Translational Sciences (NCATS).
# Rows were chosen to be rich in hits. Some 9.9% of all compounds tested hit in one or more screens of this group.
# Tau fibril ThT = qHTS for Inhibitors of Tau Fibril Formation, Thioflavin T Binding | Microtubule-associated protein tau (Homo sapiens), P10636 | recombinant tau K18 P301L, heparin-induced fibrillization, ThT fluorescence | AID 1460, 2008 | Potency, µM (series often up to 57.4 µM), for inactives: top-dose activity, negative = inhibition, usual class: inhibitors | actives 2.1% (n = 270,000); also: nearly all actives have a fitted effect of over 55% in size
# Target sequence (P10636 561-689 P618L limits assumed): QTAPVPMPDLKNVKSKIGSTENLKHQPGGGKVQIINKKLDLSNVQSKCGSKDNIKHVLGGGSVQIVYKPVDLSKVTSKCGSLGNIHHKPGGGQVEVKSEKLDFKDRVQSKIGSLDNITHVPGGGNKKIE
#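 Aggregation was driven by heparin (20 uM final) acting on recombinant tau […] bearing P301L in 100 mM sodium acetate pH 7; fibrils were detected with Thioflavin T.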
# KDM4E inh = qHTS Assay for Inhibitors of Human Jumonji Domain Containing 2E (JMJD2E) | JMJD2E catalytic domain, FDH-coupled NADH fluorescence (FDH is formaldehyde dehydrogenase) | Potency, µM (titrated, usually from 57.1 µM), for the others: at the top dose activity change, negative = inhibition, actives largely listed as inhibitors | actives 1.6% (n = 230,000) | AID 2147, 2009; active = well fitted inhibition curve with a large enough effect, not every such curve was filed as active; inconclusive = small, poorly fitted or top-dose-only effect, or another doubt; inactive = no such curve, though single readings can be large or run the other way;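 also: 0% = wells with enzyme and -100% = buffer wells without enzyme; nearly all actives have a fitted effect of over 50% in size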
# Target sequence (B2RXH2 1-337 limits assumed): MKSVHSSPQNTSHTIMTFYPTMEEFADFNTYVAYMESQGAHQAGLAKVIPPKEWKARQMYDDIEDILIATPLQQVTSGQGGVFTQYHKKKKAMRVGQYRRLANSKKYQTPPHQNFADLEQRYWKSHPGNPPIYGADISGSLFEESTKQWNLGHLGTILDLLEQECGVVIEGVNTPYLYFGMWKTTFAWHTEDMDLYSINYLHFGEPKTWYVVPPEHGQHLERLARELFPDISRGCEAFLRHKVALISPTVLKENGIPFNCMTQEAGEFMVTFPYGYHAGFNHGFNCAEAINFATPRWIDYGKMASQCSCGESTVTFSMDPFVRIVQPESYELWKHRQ
# HPGD inh = qHTS Assay for Inhibitors of HPGD (15-Hydroxyprostaglandin Dehydrogenase); 15-hydroxyprostaglandin dehydrogenase [NAD(+)] (Homo sapiens), P15428; purified HPGD, NADH fluorescence kinetic, PGE2 substrate; Potency, µM, for the others: top-dose activity change, negative = inhibition, actives largely listed as inhibitors; actives 4.3% (n = 150,000); active = well fitted inhibition curve with a large enough effect, not every such curve was filed as active; inconclusive = small, poorly fitted or top-dose-only effect, or another doubt; inactive = no such curve, though single readings can be large or run the other way
#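 20 nM HPGD preincubated 15 min at room temperature with compound in 50 mM Tris-HCl pH 8, 0.01% Tween 20. Started with 1 mM NAD+ and 30 uM prostaglandin E2; NADH fluorescence (360/450 nm) read 5 times over 30-s intervals, last minus first.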
# ALDH1A1 inh = qHTS Assay for Inhibitors of Aldehyde Dehydrogenase 1 (ALDH1A1) | Aldehyde dehydrogenase 1A1 (Homo sapiens), P00352 | Purified ALDH1A1, NADH fluorescence, propionaldehyde substrate | Potency, µM (doses to about 75.3 µM), for inactives: top-dose activity, negative = inhibition, actives largely listed as inhibitors | actives 7.3% (n = 220,000) | AID 1030, 2008; active = well fitted inhibition curve with a large enough effect, not every such curve was filed as active; inconclusive = small, poorly fitted or top-dose-only effect, or another doubt; inactive = no such curve, though single readings can be large or run the other way;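 also: plate controls were no enzyme wells and a reference inhibitor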
# Tau fluor counter = Counterscreen qHTS for Inhibitors of Tau Fibril Formation, Fluorescence Polarization | tau K18 P301L Alexa594 fluorescence, heparin fibrillization | Potency, µM (doses to about 57.7 µM), inactives show at the highest dose activity change, negative = decrease | actives 0.93% (n = 280,000) | AID 1463, 2008; also: nearly all actives have a fitted effect of over 55% in size
#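 Human tau K18 P301L (15 uM unlabeled, 0.24 uM Alexa 594-labeled) in 100 mM sodium acetate pH 7 with 20 uM heparin, 6 hr at 37 C. ThT 30 uM added, 1 hr ambient; Alexa 594 FP and total fluorescence read at 555/632 nm.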
# Tau FP inhib = qHTS for Inhibitors of Tau Fibril Formation, Fluorescence Polarization; K18 P301L tau heparin fibrillization, Alexa594 FP, 6 h; Potency, µM (series often up to 57.7 µM), inactives show at the highest dose activity, negative = inhibition, most hits filed as inhibitors; AID 1468, 2008; actives 0.39% (n = 280,000); Microtubule-associated protein tau (Homo sapiens), P10636; also: nearly all actives have a fitted effect of over 55% in size
#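 Compound effects on tau fibrillization are measured by Alexa 594 fluorescence polarization (ex 555, em 632 nm). K18 P301L tau is used at 15 uM with 0.24 uM labeled tracer, and 20 uM heparin induces aggregation over 6 hr at 37 C.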
# * hit, by the source's call; ? = inconclusive; nt = no result shown; [ ] = another dose, or the depositor's remark. Unless noted, calls follow the shape of the dose curve; as a rule, active = well fitted curve in the direction sought with a large enough effect; inconclusive = small, poorly fitted or top-dose-only effect, or another doubt; inactive = no such curve, though single readings can be large; an effect the other way counts as inactive or inconclusive. Unless noted, % is scaled to controls: 0 for no effect and ±100 for the full control effect; potency is read from the fitted curve at half-maximal effect.
SMILES,Tau fibril ThT,KDM4E inh,HPGD inh,ALDH1A1 inh,Tau fluor counter,Tau FP inhib
CCCCCCN1C=CC=C/C1=C\C=C(C#N)C#N,16µM*,-8%,nt,nt,?,?
Cc1ccc([N+](=O)[O-])cc1N=Nc1c(-c2ccc([N+](=O)[O-])cc2)[nH]n(C(N)=S)c1=O,?,-3%,nt,11µM*,?,2%
N#Cc1c(NC(=O)c2cnccn2)sc2c1CCCC2,?,?,28µM*,14µM*,-29%,-12%
CCOC(=O)/C(C#N)=C\c1ccc(N2CCN(C/C=C/c3ccccc3)CC2)cc1,?,-12%,-15%,?,-27%,-1%
O=C(Nc1ccccc1F)Nc1cc(S(=O)(=O)N2CCOCC2)ccc1N1CCCC1,-6%,-7%,nt,?,-23%,3%
CC(C)CCn1c(Sc2nc3ccccc3s2)nc2c1c(=O)[nH]c(=O)n2C,?,4%,nt,11µM*,-15%,-1%
CC(C)(C)c1ccc(OCCNC(=S)Nc2ccccc2)cc1,-4%,6%,nt,4%,-7%,3%
O=C(O)CCC(=O)Nc1ccc(Sc2ccc([N+](=O)[O-])cc2)cc1,-6%,0%,-20%,-9%,3%,8%
Nc1c(C(=O)Nc2ccc(Cl)cc2F)sc2nc(-c3cccs3)ccc12,?,nt,nt,nt,2.2µM*[quencher],-12%
CC1=C(C(N)=O)N2C(=O)[C@@H](NC(=O)Cc3ccccc3)C2SC1 (stereo not given in full),-2%,3%,-10%,?,-3%,-6%
O=C1C(Cl)=C(NCCc2ccccc2)C(=O)N1CCc1ccccc1,7%,?,-16%,-2%,-8%,-1%
Cc1cccc(NC(=O)CCC(=O)Nc2nnc(C(F)(F)F)s2)c1,11%,7%,nt,nt,2%,4%
Cc1cc(/C=N/NC(=O)c2ccncc2)c(C)n1-c1ccccc1,-16%,-16%,-10%,?,-11%,-1%
O=C(COCc1cc(-c2cccs2)on1)NCc1cccc(Cl)c1,-5%,nt,nt,nt,-14%,4%
Cc1noc(C)c1S(=O)(=O)Nc1ccc(C(=O)N2CCN(c3cccc(Cl)c3)CC2)cc1,-19%,-2%,-4%,10%,-20%,3%
CCN(C(=O)COC(=O)/C=C/c1cccc([N+](=O)[O-])c1)c1ccccc1,-15%,3%,nt,14µM*,-20%,8%
O=C(NC(=S)Nc1ccc(S(=O)(=O)Nc2nccs2)cc1)c1cccnc1,4%,-4%,nt,?,4%,1%
COc1ccc(S(=O)(=O)NCCSCc2ccco2)cc1OC,?,8%,-11%,?,-12%,-2%
CCCCn1c(=O)[nH]c2ccccc21,-13%,5%,-2%,8%,-11%,-5%
Cc1cc(NC(=O)C2CCCN(S(=O)(=O)c3cn(C)cn3)C2)ccc1Br (stereo not given),1%,nt,nt,nt,-2%,7%
CCc1cccc(C)c1NC(=O)CN1C(=O)C2(SCC(=O)N2c2cccc(F)c2)c2ccccc21 (stereo not given),0%,nt,nt,nt,-13%,?
CN(CCC#N)S(=O)(=O)c1ccc2[nH]cc(C(=O)NCCc3ccccc3)c(=O)c2c1,9%,?,?,25µM*,-28%,?
CCOC(=O)N1CCN(C(=S)NC(=O)c2ccnn2C)CC1,0%,4%,-26%,1%,2%,4%
CCCNC(=O)C1CC(c2ccc(C(F)(F)F)cc2)=NO1 (stereo not given),0%,3%,nt,nt,-1%,1%
O=C(CSc1nnc(NC(=O)C2CC2)s1)Nc1ccc(F)cc1,15%,5%,-11%,8%,2%,-1%
SMILES,Tau fibril ThT,KDM4E inh,HPGD inh,ALDH1A1 inh,Tau fluor counter,Tau FP inhib
O=C1CC(Nc2ccc(N3CCOCC3)cc2)C(=O)N1CCc1ccccc1 (stereo not given),?,-30%,-10%,25µM*,-16%,3%
C=CCn1c(-c2csc3c2CCC(C)C3)n[nH]c1=S (stereo not given),-15%,-12%,20µM*,?,-6%,-2%
O=C(NC1CCCC1)c1csc2c1CCCC2,4%,5%,16µM*,?,-2%,2%
COC(=O)c1cc2oc3ccccc3c2n1Cc1ccccc1Cl,-1%,nt,nt,nt,-15%,-11%
COc1cc2c(cc1OC)CN(C(=O)CSc1nc3[nH]ncc3c(=O)n1-c1ccccc1)CC2,-17%,-29%,-14%,28µM*,-1%,-1%
COc1ccc(/C=C\c2onc(C)c2S(=O)(=O)N2CCC(C(=O)Nc3ccc(Cl)cc3)CC2)cc1,-1%,nt,nt,nt,-25%,?
CCN(CC)CCN1C(=O)C(O)=C(C(=O)c2cccs2)C1c1ccc(C)o1 (stereo not given),-16%,-9%,-9%,22µM*,0%,1%
COc1ccc(S(=O)(=O)Nc2cc(C(C)C)c(O)cc2C)cc1,-8%,-3%,-4%,0.32µM*,-7%,5%
O=C(O)[C@H]1C(=CCO)O[C@H]2CC(=O)N12,-2%,1%,-20%,?,-7%,-13%
O=C1/C(=C/c2cccs2)N=C(c2cccs2)N1Nc1ccccc1,7.1µM*,2%,-5%,?,?,-14%
O=C(NCCCN1CCOCC1)c1sc2cc([N+](=O)[O-])ccc2c1Cl,28µM*,?,nt,7.9µM*,-26%,?
CCCN(CCC)C(=O)c1cn(CC)c2ccc(S(=O)(=O)N3CCCCC3)cc2c1=O,1%,nt,nt,nt,-1%,-3%
O=C(COc1ccc2c(c1)OCO2)Nc1ccccc1C(F)(F)F,-8%,-3%,nt,9%,-5%,5%
CCCC(=O)Nc1nnc(S(=O)(=O)N(C)c2ccccc2)s1,2.5µM*,nt,nt,nt,?,-7%
CCS(=O)(=O)c1nc(S(=O)(=O)c2ccc(Cl)cc2)c(NCc2ccccn2)s1,-3%,-1%,nt,13µM*,-13%,-13%
CCO/C(C)=C1/SC(=S)NC1=O,nt,-11%,nt,nt,-14%,-8%
COC(=O)CC1Oc2cc3oc4c5ccccc5oc(=O)c4c3cc2O1 (stereo not given),?,?,-18%,?,-13%,-17%
